Compounds with a hit are over-represented: about 3% of the library has one in this group of screens.
PAFAH1B3 FP inh: PAFAH1B3 (human) inhibition | recombinant PAFAH1B3, FP-rhodamine probe, fluorescence polarization | inhibition, % at 3.39 µM | hit rate 0.28% among 340,000 | Q15102;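 active = inhibition above the screen-wide average of all tested compounds plus 3 SD, cut at about 25% in these data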;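 note: 0% = enzyme with DMSO only and 100% = wells lacking PAFAH1B3 protein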
pPAFAH FP inh: pPAFAH (human) enzyme inhibition; Q13093; recombinant pPAFAH, FP-rhodamine probe fluorescence polarization; inhibition, % at 3.39 µM; hit rate 1.5% among 330,000;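 active = inhibition above the mean inhibition across the screen plus 3 SD, cut at about 25% in these data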;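 note: inhibitors block binding of the rhodamine activity-based probe so polarization drops; 0% = enzyme with DMSO and 100% = wells lacking pPAFAH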
PAFAH2 FP inh: inhibitors of human PAFAH2 | Q99487 | inhibition, % at 3.39 µM | hit rate 0.99% among 340,000 | recombinant PAFAH2, FP-rhodamine activity probe, fluorescence polarization;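 active = inhibition above the mean over all tested compounds plus 3 SD, cut at about 30% in these data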;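 note: inhibitors block probe labeling of enzyme so polarization drops; 0% = enzyme with DMSO and 100% = wells lacking PAFAH2 protein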
DAGLB inhibitor: blocks human DAGLB lipase activity; HEK293T DAGLB membrane lysate, EnzChek fluorogenic substrate; inhibition, % at 5.17 µM; hit rate 0.059% among 340,000; in the data active = inhibition above about 34%;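 note: 0% = enzyme with vehicle and 100% = wells lacking enzyme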
Target sequence (Q8NCG7 whole entry, looked up): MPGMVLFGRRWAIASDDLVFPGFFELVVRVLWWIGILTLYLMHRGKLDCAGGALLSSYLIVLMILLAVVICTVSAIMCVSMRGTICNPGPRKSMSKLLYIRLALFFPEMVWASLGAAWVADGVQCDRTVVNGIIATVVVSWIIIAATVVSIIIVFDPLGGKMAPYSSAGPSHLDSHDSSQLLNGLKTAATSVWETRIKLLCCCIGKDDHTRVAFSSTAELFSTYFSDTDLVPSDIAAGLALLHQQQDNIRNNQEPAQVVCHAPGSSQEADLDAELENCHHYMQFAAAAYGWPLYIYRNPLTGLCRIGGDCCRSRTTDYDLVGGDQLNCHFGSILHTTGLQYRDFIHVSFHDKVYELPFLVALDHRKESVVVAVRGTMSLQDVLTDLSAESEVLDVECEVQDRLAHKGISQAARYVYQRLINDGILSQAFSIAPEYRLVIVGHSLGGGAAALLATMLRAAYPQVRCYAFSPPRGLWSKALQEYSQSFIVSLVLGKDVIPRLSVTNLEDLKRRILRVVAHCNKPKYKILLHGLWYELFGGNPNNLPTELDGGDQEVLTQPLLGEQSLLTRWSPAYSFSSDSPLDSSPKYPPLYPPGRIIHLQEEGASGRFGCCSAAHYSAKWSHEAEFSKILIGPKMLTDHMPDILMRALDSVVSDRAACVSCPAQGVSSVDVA
PAFAH1B2 inh: inhibitors of human PAFAH1B2; P68402; recombinant PAFAH1B2, FP-rhodamine activity probe, fluorescence polarization; inhibition, % at 3.39 µM; hit rate 1.2% among 340,000; AID 492953;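 active = inhibition above the mean of all tested compounds plus 3 SD, cut at about 24% in these data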;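 note: 0% = enzyme with DMSO and 100% = wells lacking PAFAH1B2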
ATG4B inhibitor: blocks human ATG4B protease cleavage of LC3 substrate; ATG4B cleavage of LC3-PLA2, NBD-HPC fluorescence, 1 h; Q9Y4P1; AID 504462; hit rate 0.51% among 340,000; inhibition, % at 8.33 µM; in the data active = inhibition above about 40%
pPAFAH FP conf: pPAFAH (human) inhibition, confirmed; shares compounds with pPAFAH FP inh; recombinant pPAFAH, FP-Rh probe fluorescence polarization; inhibition, % at 3.39 µM; hit rate 72% among 2,300;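 active = mean inhibition of the triplicate above the hit cutoff set for the earlier primary screen, cut at about 25% in these data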;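 note: 0% = enzyme with DMSO and 100% = wells lacking pPAFAH enzyme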
Starred values were filed as active, the others as inactive.

How did C=CCNC(=O)c1onc(CSc2ccc(C)c(C)c2)c1C(=O)O do in these assays?
PAFAH1B3 FP inh: 11; pPAFAH FP inh: -1; PAFAH2 FP inh: 3; DAGLB inhibitor: 3; PAFAH1B2 inh: 5; ATG4B inhibitor: 11

Results for C[C@@H]1CN([C@@H](C)CO)C(=O)CCCn2cc(nn2)CO[C@H]1CN(C)C(=O)c1ccc2ccn(C)c2c1 ?
DAGLB inhibitor: 1

What do the screens show for `COc1ccc(NS(=O)(=O)c2ccc(N/N=C(\C)c3ccncc3)c([N+](=O)[O-])c2)cc1`?
PAFAH1B3 FP inh: 17; pPAFAH FP inh: 57*; PAFAH2 FP inh: 0; DAGLB inhibitor: 9; PAFAH1B2 inh: 7; ATG4B inhibitor: 23; pPAFAH FP conf: 55*

Results for O=C(COC(=O)CNC(=O)c1ccccc1)Nc1ccc(F)c([N+](=O)[O-])c1 ?
PAFAH1B3 FP inh: 6; pPAFAH FP inh: 37*; PAFAH2 FP inh: 1; DAGLB inhibitor: 0; PAFAH1B2 inh: -1; ATG4B inhibitor: 4; pPAFAH FP conf: 5

How did NC(=O)NC(=O)C(Nc1ccc(N2CCCCC2)cc1)c1ccccc1 (stereo not drawn) do in these assays?
PAFAH1B3 FP inh: -3; pPAFAH FP inh: 22; PAFAH2 FP inh: -3; DAGLB inhibitor: 3; PAFAH1B2 inh: 1; ATG4B inhibitor: -6

Results for CNc1ccc(Br)cc(C(=O)/C=C/c2cccc(OC)c2)c1=O ?
PAFAH1B3 FP inh: 11; pPAFAH FP inh: 36*; PAFAH2 FP inh: 27; DAGLB inhibitor: 11; PAFAH1B2 inh: -3; ATG4B inhibitor: 8; pPAFAH FP conf: 24

Results for CC(C)C(NC(=O)c1ccccc1)C(=O)OCn1nnc2ccccc2c1=O (stereo not drawn) ?
PAFAH1B3 FP inh: 12; pPAFAH FP inh: -2; PAFAH2 FP inh: -2; DAGLB inhibitor: 0; PAFAH1B2 inh: 5; ATG4B inhibitor: 0

How did COC1=C(c2ccccc2)C(=O)c2ccccc2C1=O do in these assays?
PAFAH1B3 FP inh: 6; pPAFAH FP inh: 7; PAFAH2 FP inh: 4; DAGLB inhibitor: -1; PAFAH1B2 inh: 5; ATG4B inhibitor: -10

What do the screens show for `COc1ccc(C(=O)NCc2nnc(SCC(=O)NCc3ccco3)o2)cc1OC`?
PAFAH1B3 FP inh: 9; pPAFAH FP inh: 0; PAFAH2 FP inh: 1; DAGLB inhibitor: 2; PAFAH1B2 inh: 2; ATG4B inhibitor: -3

How did O=C(COC(=O)/C=C/c1cccc(F)c1)NC(=O)NC1CCCC1 do in these assays?
PAFAH1B3 FP inh: 6; pPAFAH FP inh: -4; PAFAH2 FP inh: 19; DAGLB inhibitor: -1; PAFAH1B2 inh: 5; ATG4B inhibitor: 1

What do the screens show for `Cc1cccc(NS(=O)(=O)c2ccc(C)c(C(=O)OCC(=O)Nc3cc(C)on3)c2)c1`?
PAFAH1B3 FP inh: 5; pPAFAH FP inh: 68*; PAFAH2 FP inh: -6; DAGLB inhibitor: 1; PAFAH1B2 inh: 4; ATG4B inhibitor: -18; pPAFAH FP conf: 62*

How did COc1ccccc1Oc1c(C)oc2c(CN3CCN(CCO)CC3)c(O)ccc2c1=O do in these assays?
pPAFAH FP inh: 41*; ATG4B inhibitor: 4; pPAFAH FP conf: 4

What do the screens show for `CC(=O)C[C@@H](O)CC(=O)[C@H]1OC(=O)CCCCCCCCc2ccccc21`?
PAFAH1B3 FP inh: 4; pPAFAH FP inh: 0; PAFAH2 FP inh: -3; DAGLB inhibitor: -3; PAFAH1B2 inh: 43*; ATG4B inhibitor: 6

How did N#Cc1ccc(CSc2nnc(NC(=O)C3CC(=O)N(c4ccc5c(c4)OCCO5)C3)s2)cc1 (stereo not drawn) do in these assays?
PAFAH1B3 FP inh: 12; pPAFAH FP inh: 9; PAFAH2 FP inh: -2; DAGLB inhibitor: 3; PAFAH1B2 inh: 1; ATG4B inhibitor: 7

What do the screens show for `Cc1ccc(S(=O)(=O)N(C)C)cc1NC(=O)COC(=O)Cc1ccccc1F`?
PAFAH1B3 FP inh: -6; pPAFAH FP inh: 0; PAFAH2 FP inh: -1; DAGLB inhibitor: 1; PAFAH1B2 inh: 3; ATG4B inhibitor: 4

What do the screens show for `CCNc1ccc(Br)cc(C(=O)/C=C/c2ccc3c(c2)OCO3)c1=O`?
PAFAH1B3 FP inh: 9; pPAFAH FP inh: 48*; PAFAH2 FP inh: 36*; DAGLB inhibitor: 15; PAFAH1B2 inh: 4; ATG4B inhibitor: 10; pPAFAH FP conf: 17

How did O=[N+]([O-])c1ccccc1N/N=C/c1cccc(O)c1O do in these assays?
PAFAH1B3 FP inh: 0; pPAFAH FP inh: 50*; PAFAH2 FP inh: 2; DAGLB inhibitor: 15; PAFAH1B2 inh: -2; ATG4B inhibitor: -1; pPAFAH FP conf: 14

Results for Cc1ccccc1C(=O)O[C@H]1[C@H](Cc2ccccc2)NS(=O)(=O)[C@H]2CC3C=C[C@]12O3 ?
PAFAH1B3 FP inh: -7; pPAFAH FP inh: -3; PAFAH2 FP inh: -11; DAGLB inhibitor: 2; PAFAH1B2 inh: -3; ATG4B inhibitor: -7

Results for CCOC(=O)Cc1csc(NC(=O)c2sc3nc4cc(C)ccc4cc3c2N)n1 ?
PAFAH1B3 FP inh: 4; pPAFAH FP inh: 24; PAFAH2 FP inh: 6; DAGLB inhibitor: -9; PAFAH1B2 inh: 3; ATG4B inhibitor: 0

How did O=c1[nH]c(Cc2cccs2)nc2ccccc12 do in these assays?
PAFAH1B3 FP inh: 1; pPAFAH FP inh: 4; PAFAH2 FP inh: -3; DAGLB inhibitor: 1; PAFAH1B2 inh: 1; ATG4B inhibitor: 12

What do the screens show for `NC(=O)CSc1nc2c(c(=O)n1-c1ccccc1)C1(CCCCC1)Cc1ccccc1-2`?
PAFAH1B3 FP inh: 4; pPAFAH FP inh: 3; PAFAH2 FP inh: -3; DAGLB inhibitor: -2; PAFAH1B2 inh: 4; ATG4B inhibitor: 1

Results for CCC(C)[C@H](NC(=O)[C@@H]1Cc2c([nH]c3ccccc23)C2c3ccccc3C(=O)N21)C(=O)NCC1CCCO1 (stereo partly drawn) ?
PAFAH1B3 FP inh: 8; pPAFAH FP inh: -1; PAFAH2 FP inh: -4; DAGLB inhibitor: -1; PAFAH1B2 inh: 2; ATG4B inhibitor: -9

How did CC(C)(C)NC(=S)N/N=C/c1cc(Br)c(O)c(Br)c1 do in these assays?
PAFAH1B3 FP inh: 8; pPAFAH FP inh: 34*; PAFAH2 FP inh: 6; DAGLB inhibitor: 17; PAFAH1B2 inh: 17; ATG4B inhibitor: 19

How did COc1cccc(S(=O)(=O)N(C)C[C@@H]2OCc3cn(nn3)CCCC(=O)N([C@H](C)CO)C[C@H]2C)c1 do in these assays?
DAGLB inhibitor: 0

Results for CN(C(=S)Nc1ccc(SC(F)F)cc1)c1ccc(O)cc1 ?
PAFAH1B3 FP inh: 3; pPAFAH FP inh: 51*; PAFAH2 FP inh: 4; DAGLB inhibitor: -1; PAFAH1B2 inh: 8; ATG4B inhibitor: -1; pPAFAH FP conf: 2

How did O=C(CCc1nc2sc3c(c2c(=O)[nH]1)CCCC3)NCCOc1ccccc1 do in these assays?
PAFAH1B3 FP inh: 0; pPAFAH FP inh: 14; PAFAH2 FP inh: 1; DAGLB inhibitor: 4; PAFAH1B2 inh: 10; ATG4B inhibitor: -2

Assay outcomes (PubChem BioAssay)
